Experiment [1] can be described thus: Primary qHTS for inhibitors of nuclear receptor binding SET domain protein 2 (NSD2) in an isogenic RCH-ACV NSD2 p.E1099K mutant (9B) (AID 1645876). To be noted: RCH-ACV NSD2 E1099K (9B) viability, CellTiter-Glo, 72 h; series mostly up to 44.9 µM.
Experiment [2] is described as follows: Primary qHTS for inhibitors of nuclear receptor binding SET domain protein 2 (NSD2) in an RCH-ACV wild type WT cells (2C) (AID 1645877). The note with it: RCH-ACV (leukaemia line) NSD2 WT (2C) viability, CellTiter-Glo, 72 h; series mostly up to 44.9 µM.

Inconclusive results are not listed. Calls of active or inactive are those of the source. The call rests on the fitted dose curve; in most records, active means well fitted curve in the direction sought with a large enough effect; inconclusive means small, poorly fitted or top-dose-only effect, or another doubt; inactive means no such curve, though single readings can be large; an effect the other way counts as inactive or inconclusive.
Further: nearly all actives have a fitted effect of over 70% in size.
Potency means the concentration at half of the fitted maximal effect.

As to `O=C(Nc1cc(C(F)(F)F)cc(C(F)(F)F)c1)c1cnc(Cl)nc1C(F)(F)F`, in experiment [1], the Potency was 25.8 µM (active). With `C=C(NC(=O)C(=C)NC(=O)c1csc(C2=NC3c4csc(n4)C4NC(=O)c5csc(n5)C(C(C)(O)C(C)O)NC(=O)C5CSC(=N5)/C(=C/C)NC(=O)C(C(C)O)NC(=O)c5csc(n5)C3(CC2)NC(=O)C(C)NC(=O)C(=C)NC(=O)C(C)NC(=O)C(C(C)CC)NC2C=Cc3c(C(C)O)cc(nc3C2O)C(=O)OC4C)n1)C(N)=O` (stereo not drawn), the results for the Potency in experiment [1] and in experiment [2] were 2.3 µM (active) and 0.916 µM (active), respectively. With `O=C(Nc1ccnc(NC(=O)C2CC2)c1)c1c(Cl)cccc1Cl`, the Potency in experiment [1] and in experiment [2] was 2.95 µM (active) each time. `CC(=O)c1ccc2c(c1)[C@H](NC(=O)c1ccc(F)c(Cl)c1)[C@H](O)C(C)(C)O2`: the Potency result in experiment [1] and in experiment [2] was “inactive” in each case. `COc1ccc(CCO[C@@H]2O[C@H](CO[C@H]3OC[C@](O)(CO)[C@H]3O)[C@@H](OC(=O)/C=C/c3ccc(O)c(O)c3)[C@H](O[C@@H]3O[C@@H](C)[C@H](O)[C@@H](O)[C@H]3O)[C@H]2O)cc1OC`: the Potency in experiment [1] was 6.08 µM (active); in experiment [2], 4.83 µM (active). The corresponding values for `C=C[C@@]12COC(=O)C(=C)[C@@H]1[C@@H](O)[C@H](C(=C)C(=O)OC)[C@@H](O)C2` are “inactive” and “inactive”.

Turning to `CC1(C)CC[C@]2(C(=O)O[C@@H]3O[C@H](CO)[C@@H](O)[C@H](O)[C@H]3O)CC[C@]3(C)C(=CCC4[C@@]5(C)CC[C@H](O[C@@H]6O[C@H](C(=O)O)[C@H](O)[C@H](O)[C@H]6O)C(C)(C)C5CC[C@]43C)[C@@H]2C1` (stereo partly drawn), the Potency in experiment [1] was 6.08 µM (active); in experiment [2], 5.41 µM (active).

The record behind these values is PubChem BioAssay (NCATS).
